Results as given in PubChem BioAssay (Tox21).
Records with an inconclusive call do not appear. Where a call stands in place of a potency, no number is given. A structure can be active in one record and inactive in another. Active and inactive are the calls of the source. Unless noted, calls come from the whole dose curve.

Experiments:
[1] = target: Acetylcholinesterase (Homo sapiens) (UniProt P22303); assay: Acetylcholinesterase (AChE) small molecule antagonists: colormetric cell-based qHTS assay (AID 1347395); note: nearly all actives have a fitted effect of over 30% in size; note: potency is the fitted concentration of half-maximal effect
Sequence of Acetylcholinesterase (Homo sapiens) (P22303 whole entry, looked up): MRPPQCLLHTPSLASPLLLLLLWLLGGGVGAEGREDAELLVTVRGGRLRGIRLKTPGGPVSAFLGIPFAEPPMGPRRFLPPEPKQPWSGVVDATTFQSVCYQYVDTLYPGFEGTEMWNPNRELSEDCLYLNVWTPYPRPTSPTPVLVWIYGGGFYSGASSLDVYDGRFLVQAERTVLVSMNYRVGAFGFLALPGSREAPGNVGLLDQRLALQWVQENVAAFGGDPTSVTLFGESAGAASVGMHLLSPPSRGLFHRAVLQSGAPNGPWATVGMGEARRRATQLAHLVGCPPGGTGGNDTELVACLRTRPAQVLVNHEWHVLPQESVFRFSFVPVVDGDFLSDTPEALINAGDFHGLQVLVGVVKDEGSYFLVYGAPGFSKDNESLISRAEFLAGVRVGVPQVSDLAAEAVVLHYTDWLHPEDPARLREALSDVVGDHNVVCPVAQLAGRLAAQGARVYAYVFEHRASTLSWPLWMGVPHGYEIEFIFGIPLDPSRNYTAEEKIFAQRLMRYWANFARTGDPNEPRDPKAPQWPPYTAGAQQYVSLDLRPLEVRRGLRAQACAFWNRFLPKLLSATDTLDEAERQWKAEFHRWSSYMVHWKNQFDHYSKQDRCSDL
Method in brief: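 Colorimetric readout: DTNB quantifies thiocholine from acetylthiocholine hydrolysed by endogenous AChE of SH-SY5Y cells (2,000/well, plated overnight). Compound pretreatment 30 min, substrate incubation 90 min, both 37 C.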

[2] = target: Acetylcholinesterase (Homo sapiens) (UniProt P22303); assay: Acetylcholinesterase (AChE) small molecule antagonists: enzyme-based qHTS assay (AID 1347397); conditions: Potency: AChE enzyme activity inhibition; outcome: AChE enzyme activity inhibition; note: nearly all actives have a fitted effect of over 55% in size; note: potency is the fitted concentration of half-maximal effect
Method in brief: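 Absorbance-based detection of thiocholine with DTNB served as the read-out. Recombinant human AChE was exposed to compound for 30 min at RT before a 10 min RT incubation with acetylthiocholine.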

[3] = target: Acetylcholinesterase (Homo sapiens) (UniProt P22303); assay: Acetylcholinesterase (AChE) small molecule antagonists: fluorescence cell-based qHTS assay (AID 1347398); conditions: Potency: AChE activity; outcome: AChE activity; note: nearly all actives have a fitted effect of over 50% in size; note: potency is the fitted concentration of half-maximal effect
Method in brief: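 Fluorimetric cell-based assay: intact SH-SY5Y cells, 30 min compound preincubation at 37 C, acetylthiocholine substrate with thiol probe Thiolite Green, 40 min RT development, fluorescence 490/520 nm.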

[4] = target: Acetylcholinesterase (Homo sapiens) (UniProt P22303); assay: Acetylcholinesterase (AChE) small molecule antagonists: enzyme-based qHTS assay with human liver microsomes (AID 1347399); conditions: Potency: qHTS inhibition; outcome: qHTS inhibition; note: nearly all actives have a fitted effect of over 60% in size
Method in brief: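 Recombinant human AChE (50 mU/mL in the enzyme mix) and human liver microsomes (0.25 mg/mL final) were preincubated with compound and NADPH (0.25 mg/mL final) for 30 min at 37 C. Acetylthiocholine/DTNB was then added; thiocholine was read colorimetrically after 10 min at room temperature.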

Aromatase (Homo sapiens) = Aromatase (Homo sapiens) (UniProt P11511); assay: qHTS assay to identify aromatase inhibitors (AID 743083; active = well fitted curve in the direction sought with a large enough effect in the repeat runs; an effect the other way counts as inactive or inconclusive; note: nearly all actives have a fitted effect of over 55% in size; note: potency is the fitted concentration of half-maximal effect)
Sequence of Aromatase (Homo sapiens) (P11511 whole entry, looked up): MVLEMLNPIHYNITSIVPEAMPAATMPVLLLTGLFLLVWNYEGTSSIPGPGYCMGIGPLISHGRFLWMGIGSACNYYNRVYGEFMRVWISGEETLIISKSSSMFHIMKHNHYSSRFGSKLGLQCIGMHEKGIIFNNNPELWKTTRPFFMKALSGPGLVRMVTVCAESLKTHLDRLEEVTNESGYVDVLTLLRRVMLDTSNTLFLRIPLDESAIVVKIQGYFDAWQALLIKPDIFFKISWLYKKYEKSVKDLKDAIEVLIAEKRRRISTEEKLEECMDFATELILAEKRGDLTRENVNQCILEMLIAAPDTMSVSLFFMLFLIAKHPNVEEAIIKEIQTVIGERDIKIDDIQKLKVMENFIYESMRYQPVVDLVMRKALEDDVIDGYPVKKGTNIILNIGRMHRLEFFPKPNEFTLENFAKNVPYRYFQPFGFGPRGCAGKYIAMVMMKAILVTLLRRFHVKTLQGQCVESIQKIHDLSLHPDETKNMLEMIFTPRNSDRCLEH

[5] = qHTS assay for small molecule agonists of the p53 signaling pathway (AID 651631); note: nearly all actives have a fitted effect of over 15% in size
Method in brief: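 Readout was fluorescence from the LiveBLAzer FRET substrate, applied for 2 h at room temperature after 16 h compound exposure at 37 °C. Cells were the p53RE-bla HCT-116 line, with beta-lactamase driven by p53 response elements.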

[6] = target: Aryl hydrocarbon receptor (Homo sapiens) (UniProt P35869); assay: qHTS assay to identify small molecule that activate the aryl hydrocarbon receptor (AhR) signaling pathway (AID 743085; active = well fitted curve in the direction sought with a large enough effect in the repeat runs; an effect the other way counts as inactive or inconclusive;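 note: HG2L7.5c1 human HepG2 liver cells with stably integrated DRE-driven firefly reporter; series mostly up to about 70 µM; nearly all actives have a fitted effect of over 15% in size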)
Sequence of Aryl hydrocarbon receptor (Homo sapiens) (P35869 whole entry, looked up): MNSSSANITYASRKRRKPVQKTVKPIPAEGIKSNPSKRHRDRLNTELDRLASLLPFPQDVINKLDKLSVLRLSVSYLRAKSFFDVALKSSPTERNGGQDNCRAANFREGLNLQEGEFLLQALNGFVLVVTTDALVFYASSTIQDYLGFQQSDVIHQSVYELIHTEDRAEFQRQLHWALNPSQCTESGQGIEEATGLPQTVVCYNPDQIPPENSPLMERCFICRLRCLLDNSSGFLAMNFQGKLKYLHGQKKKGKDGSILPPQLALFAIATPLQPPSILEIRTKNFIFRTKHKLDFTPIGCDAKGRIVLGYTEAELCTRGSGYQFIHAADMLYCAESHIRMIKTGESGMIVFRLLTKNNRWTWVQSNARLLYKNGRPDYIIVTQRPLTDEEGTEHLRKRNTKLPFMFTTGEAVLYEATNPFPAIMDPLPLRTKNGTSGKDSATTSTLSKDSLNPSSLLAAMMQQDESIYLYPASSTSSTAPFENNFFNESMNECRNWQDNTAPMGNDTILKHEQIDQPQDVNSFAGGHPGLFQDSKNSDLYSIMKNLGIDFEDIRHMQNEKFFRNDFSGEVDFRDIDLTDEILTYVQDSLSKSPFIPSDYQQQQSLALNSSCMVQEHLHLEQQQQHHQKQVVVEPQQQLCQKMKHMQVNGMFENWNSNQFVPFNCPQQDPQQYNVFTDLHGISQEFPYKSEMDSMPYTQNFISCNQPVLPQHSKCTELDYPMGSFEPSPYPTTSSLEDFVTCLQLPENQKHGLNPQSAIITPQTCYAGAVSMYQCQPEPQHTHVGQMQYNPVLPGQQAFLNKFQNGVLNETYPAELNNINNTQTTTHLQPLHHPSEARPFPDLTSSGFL
Method in brief: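 Luminescence (ONE-Glo) from a dioxin-responsive-element luciferase reporter in HG2L7.5c1 HepG2 cells after 24 hr compound exposure at 37C; viability measured by CellTiter-Fluor fluorescence beforehand.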

| SMILES | Potency [1] | Potency [2] | Potency [3] | Potency [4] | Potency (Aromatase (Homo sapiens)) | Potency [5] | Potency [6] |
| --- | --- | --- | --- | --- | --- | --- | --- |
| C=CC(C)(O)CC/C=C(/C)CCC=C(C)C (stereo not given) | inactive | inactive | inactive | inactive |  |  |  |
| O=C1c2ccccc2C(=O)c2cc(O)ccc21 | inactive | inactive |  | inactive |  |  |  |
| C=CC(=O)N1CCOCC1 | inactive | inactive | inactive | inactive |  |  |  |
| CN(C)[C@@H]1C(=O)C(C(=O)NCN2CCCC2)=C(O)[C@@]2(O)C(=O)C3=C(O)c4c(O)cccc4[C@@](C)(O)C3C[C@@H]12 (stereo not given in full) | inactive | inactive | inactive | inactive |  |  |  |
| CCO[Si](CC)(OCC)OCC | inactive | inactive |  | inactive |  |  |  |
| CCOC(=O)C(=O)CCCCCCl | inactive | inactive | inactive | inactive |  |  |  |
| CCCCCCCC(=O)[O-].CCCCCCCC(=O)[O-].[Zn+2] | inactive | inactive | inactive | inactive |  |  |  |
| CCCCCCCCn1sc(Cl)c(Cl)c1=O | inactive | inactive |  | inactive |  |  |  |
| NNS(=O)(=O)c1ccc(Oc2ccc(S(=O)(=O)NN)cc2)cc1 | inactive | inactive | inactive | inactive |  |  |  |
| CC(C)c1ccc(C=O)cc1 | inactive | inactive | inactive | inactive |  |  |  |
| NC(=O)NS(=O)(=O)c1ccc(N)cc1 | inactive | inactive | inactive | inactive |  |  |  |
| COC(C)CCO (stereo not given) | inactive | inactive | inactive | inactive |  |  |  |
| CCCCCCCCCCCCCCCCCCO | inactive | inactive | inactive | inactive |  |  |  |
| O=C1c2ccccc2C(=O)N1SC1CCCCC1 | 39.9 µM (active) and inactive | 31.7 µM (active) and inactive | 22.4 µM (active) and inactive | inactive | 30.6 µM (active) |  |  |
| NC(=O)c1ccccc1N | inactive | inactive | inactive | inactive |  |  |  |
| Nc1cccc(C(F)(F)F)c1 | inactive | inactive | inactive | inactive | inactive | inactive | inactive |

| SMILES | Potency [1] | Potency [2] | Potency [3] | Potency [4] | Potency (Aromatase (Homo sapiens)) | Potency [5] | Potency [6] |
| --- | --- | --- | --- | --- | --- | --- | --- |
| CC(C)OC(=O)C(O)(CC(=O)O)CC(=O)O | inactive | inactive | inactive | inactive |  |  |  |
| O=C1c2ccccc2C(=O)c2c(O)c(O)cc(O)c21 | inactive | inactive | inactive | inactive |  |  |  |
| C[C@H]1[C@H]2CC[C@H]3[C@@H]4CC=C5C[C@@H](N(C)C)CC[C@]5(C)[C@H]4CC[C@]23CN1C | inactive | inactive | inactive | inactive |  |  |  |
| Nc1cc([N+](=O)[O-])ccc1Cl | inactive | inactive |  | inactive |  |  |  |
| CCCCC(CC)COP(=O)(OCC(CC)CCCC)OCC(CC)CCCC (stereo not given) | inactive | inactive |  | inactive |  |  |  |
| COC(=O)CCCCCCCC(=O)OC | inactive | inactive | inactive | inactive |  |  |  |
| C=Cc1ccccc1C=C | inactive | inactive | inactive | inactive |  |  |  |
| C=Cc1cccc(C)c1 | inactive | inactive |  | inactive |  |  |  |
| CC(C)=O | inactive | inactive | inactive | inactive | inactive |  |  |
| O=C1c2ccccc2C(=O)C1c1ccc2cc(S(=O)(=O)O)cc(S(=O)(=O)O)c2n1 | inactive | inactive | inactive | inactive |  |  |  |
| Clc1nc(C(Cl)(Cl)Cl)c(Cl)c(Cl)c1Cl | inactive | inactive |  | inactive |  |  |  |
| CCCCCCCCCCCCc1ccccc1 | inactive | inactive | inactive | inactive |  |  |  |
| CCn1cc(C(=O)O)c(=O)c2cnc(N3CCNCC3)nc21 | inactive | inactive | inactive | inactive |  |  |  |
| COc1ccccc1N1CCN(CCCCNC(=O)c2ccc(-c3ccc(C(C)=O)cc3)cc2)CC1 | inactive | inactive |  | inactive |  |  |  |
| CC1(C)CCC[C@]2(C)[C@H]3CC(=O)O[C@]3(C)CC[C@@H]12 | inactive | inactive |  | inactive |  |  |  |
